# Measurements published in the supplement of paper PMC6555819.
# Key:
# Assay in all cases: PBM binding z-score (relative to random genomic background probes); higher = stronger binding; sequences stand for … in GC…GCGATTGACAGCGTAGAATGAAGG
# [1] = system: FXR:RXRa (NR concentration 270 nM, RXRa partner concentration 90 nM)
# Outline: (§1)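 Probes were double-stranded and carried 34-nt variable regions with direct-repeat seeds, single-nucleotide variants, half-site ablations and random human genomic background sequences, printed on custom Agilent 4×180K protein-binding microarrays. Arrays were incubated 1 h with ligand-free nuclear receptor dimers in PBS pH 7.4, 2% milk, 0.02% Triton X-100, 1 mM DTT, 0.2 mg/mL BSA and 0.4 mg/ml salmon testes DNA. Antibodies against each partner (one per run) detected binding, and scanned fluorescence was regression-normalized. Binding z-scores use the random background probes as reference.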
# [2] = system: LXRa:RXRa (NR concentration 270 nM, RXRa partner concentration 90 nM)
# Outline: as §1
# [3] = system: LXRa homodimer (NR concentration 270 nM)
# Outline: as §1
# [4] = system: LXRb:RXRa (NR concentration 270 nM, RXRa partner concentration 90 nM)
# Outline: as §1
# [5] = system: LXRb homodimer (NR concentration 270 nM)
# Outline: as §1
# [6] = system: PPARa:RXRa (NR concentration 270 nM, RXRa partner concentration 90 nM)
# Outline: as §1
# [7] = system: PPARg:RXRa (NR concentration 180 nM, RXRa partner concentration 90 nM)
# Outline: as §1
# [8] = system: PPARg:RXRa 270nM:90nM, anti-RXR (NR concentration 270 nM, RXRa partner concentration 90 nM)
# Outline: as §1
# [9] = system: PPARg:RXRa 30nM:10nM, anti-RXR (NR concentration 30 nM, RXRa partner concentration 10 nM)
# Outline: as §1
# [10] = system: PPARg:RXRa 90nM:30nM, anti-RXR (NR concentration 90 nM, RXRa partner concentration 30 nM)
# Outline: as §1
sequence,measurement,setting,value
TTACCAAGGTGAAAGGTCGTTGTTGCACGCCTTG,PBM binding z-score,[1],3.74
same,PBM binding z-score,[2],3.17
same,PBM binding z-score,[3],0.187
same,PBM binding z-score,[4],3.12
same,PBM binding z-score,[5],-0.415
same,PBM binding z-score,[6],5.29
same,PBM binding z-score,[7],8.39
same,PBM binding z-score,[8],7.47
same,PBM binding z-score,[9],6.57
same,PBM binding z-score,[10],8.04
CCTTACGGGTCACTTCAGGTTATAGCATCGGAGT,PBM binding z-score,[1],5.1
same,PBM binding z-score,[2],7.75
same,PBM binding z-score,[3],2.3
same,PBM binding z-score,[4],5.47
same,PBM binding z-score,[5],0.687
same,PBM binding z-score,[6],4.36
same,PBM binding z-score,[7],3.23
same,PBM binding z-score,[8],3.7
same,PBM binding z-score,[9],1.22
same,PBM binding z-score,[10],2.2
AGTCAAAGTTCATGTAGGTAACGTAAGATATGCT,PBM binding z-score,[1],6.48
same,PBM binding z-score,[2],5.94
same,PBM binding z-score,[3],4.83
same,PBM binding z-score,[4],3.65
same,PBM binding z-score,[5],1.37
same,PBM binding z-score,[6],4.9
same,PBM binding z-score,[7],6.75
same,PBM binding z-score,[8],6.37
same,PBM binding z-score,[9],3.09
same,PBM binding z-score,[10],5.61
TCGAGTAGGTTACCAAAGGGGCATTCAGCTTTCT,PBM binding z-score,[1],0.363
same,PBM binding z-score,[2],3.05
same,PBM binding z-score,[3],-0.577
same,PBM binding z-score,[4],1.61
same,PBM binding z-score,[5],-0.557
same,PBM binding z-score,[6],1.41
same,PBM binding z-score,[7],0.576
same,PBM binding z-score,[8],1.33
same,PBM binding z-score,[9],0.963
same,PBM binding z-score,[10],1.22
AATACAGGGTCACTAGGCCTGAGTAGGTACGAAT,PBM binding z-score,[1],6.29
same,PBM binding z-score,[2],4.71
same,PBM binding z-score,[3],0.651
same,PBM binding z-score,[4],3.72
same,PBM binding z-score,[5],0.544
same,PBM binding z-score,[6],5.53
same,PBM binding z-score,[7],6.71
same,PBM binding z-score,[8],5.29
same,PBM binding z-score,[9],2.26
same,PBM binding z-score,[10],4.42
TCGGGTAGGTTAGTCGGGGCATTCAGCCAACATA,PBM binding z-score,[1],0.578
same,PBM binding z-score,[2],0.368
same,PBM binding z-score,[3],0.422
same,PBM binding z-score,[4],1.38
same,PBM binding z-score,[5],0.98
same,PBM binding z-score,[6],1.01
same,PBM binding z-score,[7],-0.189
same,PBM binding z-score,[8],0.977
same,PBM binding z-score,[9],1.92
same,PBM binding z-score,[10],1.22
AGACCGAGGGCAATGAGTTGATAGCACGGGTGGC,PBM binding z-score,[1],-0.192
same,PBM binding z-score,[2],-0.0854
same,PBM binding z-score,[3],-0.495
same,PBM binding z-score,[4],-0.427
same,PBM binding z-score,[5],-0.95
same,PBM binding z-score,[6],0.375
same,PBM binding z-score,[7],0.499
same,PBM binding z-score,[8],-0.467
same,PBM binding z-score,[9],-0.824
same,PBM binding z-score,[10],-0.435
CAAACTAAGTCAAAGGTCAAAGTCGAGCCAACCA,PBM binding z-score,[1],6.46
same,PBM binding z-score,[2],6.42
same,PBM binding z-score,[3],5.19
same,PBM binding z-score,[4],6.08
same,PBM binding z-score,[5],2.84
same,PBM binding z-score,[6],6.84
same,PBM binding z-score,[7],11.4
same,PBM binding z-score,[8],10.3
same,PBM binding z-score,[9],11.8
same,PBM binding z-score,[10],12.2
CCAGACAGGTGAAAGGTAACTCTGTCTGGTACGC,PBM binding z-score,[1],0.257
same,PBM binding z-score,[2],1.07
same,PBM binding z-score,[3],-0.318
same,PBM binding z-score,[4],0.89
same,PBM binding z-score,[5],-0.274
same,PBM binding z-score,[6],3.45
same,PBM binding z-score,[7],5.57
same,PBM binding z-score,[8],6.03
same,PBM binding z-score,[9],4.71
same,PBM binding z-score,[10],5.8
GCGACTGGGGCATCAGCCGGTTACCATAACTTAA,PBM binding z-score,[1],-0.764
same,PBM binding z-score,[2],-0.553
same,PBM binding z-score,[3],-0.599
same,PBM binding z-score,[4],-0.35
same,PBM binding z-score,[5],-1.65
same,PBM binding z-score,[6],0.18
same,PBM binding z-score,[7],0.552
same,PBM binding z-score,[8],0.636
same,PBM binding z-score,[9],-0.73
same,PBM binding z-score,[10],-0.0776
ACTATTAGTTGACTTAGGGCAGCCGATACGACGC,PBM binding z-score,[1],-0.0135
same,PBM binding z-score,[2],-0.0603
same,PBM binding z-score,[3],0.0917
same,PBM binding z-score,[4],-0.372
same,PBM binding z-score,[5],0.721
same,PBM binding z-score,[6],-0.383
same,PBM binding z-score,[7],0.697
same,PBM binding z-score,[8],0.151
same,PBM binding z-score,[9],-0.128
same,PBM binding z-score,[10],0.0745
CCAGACAGGAGAAAGGTAACTCAGTCTGGTACGC,PBM binding z-score,[1],-0.00582
same,PBM binding z-score,[2],-0.0922
same,PBM binding z-score,[3],-0.373
same,PBM binding z-score,[4],-0.0883
same,PBM binding z-score,[5],-0.51
same,PBM binding z-score,[6],0.347
same,PBM binding z-score,[7],0.817
same,PBM binding z-score,[8],1.46
same,PBM binding z-score,[9],0.169
same,PBM binding z-score,[10],0.958
TAGCCAAGGTCATTGGGCCAGTATAGTACGCATC,PBM binding z-score,[1],7.45
same,PBM binding z-score,[2],5.57
same,PBM binding z-score,[3],1.49
same,PBM binding z-score,[4],4.67
same,PBM binding z-score,[5],0.952
same,PBM binding z-score,[6],5.95
same,PBM binding z-score,[7],6
same,PBM binding z-score,[8],5.57
same,PBM binding z-score,[9],2.47
same,PBM binding z-score,[10],3.59
CCAGACAGGTGAAAGGTGACTCAGTCTGGTACGC,PBM binding z-score,[1],1.34
same,PBM binding z-score,[2],1.27
same,PBM binding z-score,[3],-0.086
same,PBM binding z-score,[4],1.33
same,PBM binding z-score,[5],-0.308
same,PBM binding z-score,[6],4.15
same,PBM binding z-score,[7],6.88
same,PBM binding z-score,[8],6.76
same,PBM binding z-score,[9],5.26
same,PBM binding z-score,[10],7.19
GCTGCTAGGTCAACTGATGGTCAGCCAAAGCTCG,PBM binding z-score,[1],3.81
same,PBM binding z-score,[2],3.1
same,PBM binding z-score,[3],0.159
same,PBM binding z-score,[4],2.08
same,PBM binding z-score,[5],0.187
same,PBM binding z-score,[6],3.65
same,PBM binding z-score,[7],2.88
same,PBM binding z-score,[8],2.91
same,PBM binding z-score,[9],0.226
same,PBM binding z-score,[10],1.68
CCTCGGAGGACAACAGGAAGTCAGAGCTGCCAGA,PBM binding z-score,[1],-0.229
same,PBM binding z-score,[2],-0.454
same,PBM binding z-score,[3],-0.458
same,PBM binding z-score,[4],-0.667
same,PBM binding z-score,[5],-0.823
same,PBM binding z-score,[6],-0.671
same,PBM binding z-score,[7],0.123
same,PBM binding z-score,[8],-0.726
same,PBM binding z-score,[9],-1.03
same,PBM binding z-score,[10],-1.13
CCGACTGGGGCAAGATTACCATAACGCACAGCCA,PBM binding z-score,[1],-0.454
same,PBM binding z-score,[2],-0.432
same,PBM binding z-score,[3],-0.473
same,PBM binding z-score,[4],-0.425
same,PBM binding z-score,[5],-1.17
same,PBM binding z-score,[6],-0.0466
same,PBM binding z-score,[7],1.17
same,PBM binding z-score,[8],0.422
same,PBM binding z-score,[9],-0.715
same,PBM binding z-score,[10],-0.513
GGAACGAGGGCAAGTTCATAGCAGAGTTTGATGG,PBM binding z-score,[1],2.59
same,PBM binding z-score,[2],1.97
same,PBM binding z-score,[3],0.721
same,PBM binding z-score,[4],1.46
same,PBM binding z-score,[5],-0.0122
same,PBM binding z-score,[6],2.95
same,PBM binding z-score,[7],2.11
same,PBM binding z-score,[8],2.35
same,PBM binding z-score,[9],0.471
same,PBM binding z-score,[10],1.57
TCTTGTCGATCAACAGGAGGTTAAGAAAGATCGA,PBM binding z-score,[1],0.21
same,PBM binding z-score,[2],0.937
same,PBM binding z-score,[3],0.145
same,PBM binding z-score,[4],0.977
same,PBM binding z-score,[5],-0.356
same,PBM binding z-score,[6],1.11
same,PBM binding z-score,[7],-0.231
same,PBM binding z-score,[8],0.969
same,PBM binding z-score,[9],1.86
same,PBM binding z-score,[10],1.64
ATCGAAAGGTCGAAGGTGGGTATACCCACCCGAA,PBM binding z-score,[1],4.08
same,PBM binding z-score,[2],3.18
same,PBM binding z-score,[3],0.0928
same,PBM binding z-score,[4],2.34
same,PBM binding z-score,[5],0.437
same,PBM binding z-score,[6],4.28
same,PBM binding z-score,[7],3.74
same,PBM binding z-score,[8],3.99
same,PBM binding z-score,[9],1.28
same,PBM binding z-score,[10],2.77
TAGCCTAAGTCATTCAGGGGCCAGTATAGAAAGC,PBM binding z-score,[1],0.125
same,PBM binding z-score,[2],-0.0745
same,PBM binding z-score,[3],-0.319
same,PBM binding z-score,[4],0.338
same,PBM binding z-score,[5],-0.276
same,PBM binding z-score,[6],0.0691
same,PBM binding z-score,[7],0.0111
same,PBM binding z-score,[8],0.16
same,PBM binding z-score,[9],-0.308
same,PBM binding z-score,[10],-0.241
CTCGAAAGGTCGGTTGAGGTGAGTATTCGGATAA,PBM binding z-score,[1],2.94
same,PBM binding z-score,[2],1.75
same,PBM binding z-score,[3],-0.326
same,PBM binding z-score,[4],1.32
same,PBM binding z-score,[5],-0.125
same,PBM binding z-score,[6],2.56
same,PBM binding z-score,[7],-0.124
same,PBM binding z-score,[8],1.15
same,PBM binding z-score,[9],0.0232
same,PBM binding z-score,[10],0.23
CGAACTAGGTCATTGTCAGGACAGTGAATAGTAA,PBM binding z-score,[1],3.91
same,PBM binding z-score,[2],3.08
same,PBM binding z-score,[3],0.611
same,PBM binding z-score,[4],1.99
same,PBM binding z-score,[5],0.0511
same,PBM binding z-score,[6],4.67
same,PBM binding z-score,[7],7.44
same,PBM binding z-score,[8],6.43
same,PBM binding z-score,[9],4.07
same,PBM binding z-score,[10],5.88
TCTAGCAGGCCAGAGGGTCACACAAGAGGTACGG,PBM binding z-score,[1],1.67
same,PBM binding z-score,[2],1.66
same,PBM binding z-score,[3],-0.408
same,PBM binding z-score,[4],1.83
same,PBM binding z-score,[5],-1.34
same,PBM binding z-score,[6],3.11
same,PBM binding z-score,[7],2.49
same,PBM binding z-score,[8],3.28
same,PBM binding z-score,[9],2.36
same,PBM binding z-score,[10],3.09
